Reference: PubChem BioAssay AID2315 (National Center for Advancing Translational Sciences (NCATS), 2010)
In all, about 290,000 compounds went through this assay and about 27,000 (9.3%) were called active. No stated cut-off is given here; in the data, active means inhibition mostly above about 28% (no sharp cut-off); inactive means mostly below about 43%. The entries come from a sample that favours actives as a whole. Where a SMILES comes first, the peptide text is derived from it. The star is where a group is joined. OPac = O=C(CO*)c1ccccc1; Bz = O=C(c1ccccc1)*

Assay: A qHTS for Small Molecule Inhibitors of Shiga Toxin; further: 0% is about no effect
Conditions: Vero cells, Shiga toxin protein synthesis inhibition reporter; at 38.7 µM, hits give high values

Compound | inhibition
Cc1nnc(NC(=O)CCCOc2ccccc2)s1 | -8.1% (inactive)
CCC(C)[C@H]1COCCS(=O)(=O)N1Cc1ccc(C)cc1 (some centres not stated) | -2.97% (inactive)
CC(=O)N1CCN(CC(c2ccccc2)c2ccccc2)CC1 | -3.73% (inactive)
CS(=O)(=O)c1ccc2nc(NC(=O)c3ccc(N4CCCC4=O)cc3)sc2c1 | 8.48% (inactive)
CCc1ccc(S(=O)(=O)Nc2cc3c(cc2N2CCCCC2)n(C)c(=O)c(=O)n3C)cc1 | -14.2% (inactive)
O=C(CSc1ccccc1)Nc1nnc(/C=C/c2ccccc2)s1 | -38.9% (inactive)
O=S(=O)(c1ccccc1)N1CN(Cc2ccc(F)cc2)c2nc3ccccc3nc21 | 45.9% (active)
Cc1nc(COc2cc3oc(=O)cc(C)c3cc2Cl)cs1 | 2.94% (inactive)
Cc1ccc(NC(=O)Nc2ccccc2)c(Br)c1 | 105% (active)
O=C1NC(c2ccccc2)Oc2ccccc21 (configuration not stated) | -5.27% (inactive)
S=C(c1ccccc1)N1CCCC1 | -8.23% (inactive)
O=C(c1cc(-c2ccncc2)nc2ccccc12)N1CCC2(CC1)OCCO2 | 11.7% (inactive)
Cc1ccc(S(=O)(=O)NCCC(=O)Nc2ccc(C)c(Cl)c2)cc1C | -2.35% (inactive)
COc1ccc(C(=O)NC(C)CCc2ccccc2)c(OC)c1 (configuration not stated) | 22.2% (inactive)
O=C(NNC(=S)Nc1ccc(Br)cc1Cl)c1ccco1 | 59.2% (active)
CCOc1cc(-c2noc(CCCC(=O)NC3CCCCC3)n2)ccc1OC | -9.28% (inactive)
O=C(c1cccc(C(=O)N2CCN(c3ccc(F)cc3)CC2)c1)N1CCN(c2ccc(F)cc2)CC1 | -8.51% (inactive)
O=C(Cn1nc([N+](=O)[O-])nc1Br)NC1CCCCC1 | -1.71% (inactive)
COc1ccc(-c2csc(NC3OC(=O)c4ccccc43)n2)cc1 (configuration not stated) | 41.6% (active)
Cc1ccc(C(C[N+](=O)[O-])c2c(C)cc3ccccn23)cc1 (configuration not stated) | 6.95% (inactive)
O=C(COC(=O)c1c2c(nc3ccccc13)/C(=C\c1cccs1)CCC2)Nc1ccccc1Cl | 24.9% (inactive)
Cc1cc(C(=O)N/N=C/c2ccc(O)c([N+](=O)[O-])c2)c(C)n1-c1ccc(F)cc1 | 0% (active)
CCOC(=O)c1sc2nc(SC)nc(-c3ccccc3)c2c1N | -14% (inactive)
CN(C(=O)CCN1C(=O)/C(=C/c2ccccc2F)SC1=S)C1CCS(=O)(=O)C1 (configuration not stated) | -3.82% (inactive)
O=C(CSC(=S)N1CCOCC1)c1ccccc1 | 67.5% (active)

Compound | inhibition
COc1cccc(CNC(=O)CN(C)S(=O)(=O)c2ccc3c(c2)c(=O)n(C)c(=O)n3C)c1 | 18.4% (inactive)
Cn1cc(CCC(=O)NC2CC2)c2ccccc21 | 11.7% (inactive)
O=C(c1ccc(F)cc1)N1CCCC(C(=O)N2CCCCC2)C1 (configuration not stated) | 4.46% (inactive)
c1ccc(Nc2nc(-c3ccncc3)cs2)nc1 | 75.1% (active)
CCOc1c2ccc(C(=O)NCc3ccc(OC(F)(F)F)cc3)cc2nn1C | 29% (inactive)
O=C(CN(C(=O)CCC(=O)Nc1nccs1)c1ccc(F)cc1)NCc1ccc2c(c1)OCO2 | -6.5% (inactive)
CCCc1ccc(OCCNC(=O)c2ccco2)cc1 | 78.3% (active)
Cc1nn(-c2ccccc2)c(Cl)c1/C=C/C(=O)c1ccc(O)cc1 | 37.6% (inactive)
Cc1nnc(C)n1/N=C/c1ccc(C(C)C)cc1 | -9.61% (inactive)
CN(C)c1ccc(-n2cccc2/C=N/n2cnnc2)cc1 | 61% (active)
Cc1ccc(-c2cc(C(=O)N3CCc4ccccc4C3)no2)cc1 | 46.6% (active)
O=C(CCc1nnc(Cc2ccc3c(c2)OCO3)o1)NCCc1ccccc1Cl | -5.99% (inactive)
Cc1ccc(N2CC(C(=O)NCCS(=O)(=O)N3CCN(c4ccccc4)CC3)CC2=O)cc1 (configuration not stated) | 4.33% (inactive)
COCCn1cnc2c1c(=O)n(CC(=O)NN)c(=O)n2Cc1ccccc1 | 14.2% (inactive)
Cn1c(S(=O)(=O)O)nc2ccccc21 | -9% (inactive)
Cc1ccc2cc(/C=N/Nc3ccc(C(=O)O)cc3)c(Cl)nc2c1 | 51.3% (active)
N/C(=N\OC(=O)CCc1ccccc1)c1cccnc1 | 55.1% (active)
O=C(c1ccc(Br)o1)N1CCN(CCOc2ccccc2)CC1 | -4.41% (inactive)
CC(=O)Nc1ccc(/C=N/NC(=O)c2cccs2)cc1 | 97.3% (active)
CCn1c(SCC(=O)Nc2nc3ccc(OC)cc3s2)nnc1-c1ccoc1C | 56.7% (inactive)
CCOc1ccc(C2C(C#N)=C(N)N(N(C)C)C3=C2C(=O)CCC3)cc1 (configuration not stated) | -5.92% (inactive)
CC(C)=C(NC(=O)c1ccccc1)C(=O)N/N=C(\C)c1ccccc1O | -2.93% (inactive)
CCOc1ccc(C2/C(=C(/O)c3ccc4c(c3)CC(C)O4)C(=O)C(=O)N2CCCn2ccnc2)cc1 (configuration not stated) | 14.2% (inactive)
Cc1ccc(CNC(=O)CCN2C(=O)[C@@H]3Cc4ccccc4CN3C2=O)cc1 | 8.09% (inactive)
CCC(C)(C)NC(=O)C(c1ccc(OC)cc1)N(C(=O)CCC(=O)Nc1cc(C)on1)c1ccc(OC)cc1OC (configuration not stated) | 8.4% (inactive)

Compound | inhibition
O=C(NCCc1ccccc1Cl)C1CCC(=O)N(CCCc2ccccc2)C1 (configuration not stated) | -7.04% (inactive)
COC(=O)c1sccc1NC(=O)c1ccc(Cl)cc1 | -2.96% (inactive)
C=CCN1C(=NC(=O)COc2ccccc2)SC2CS(=O)(=O)CC21 (configuration not stated) | -9.63% (inactive)
CN(C(=O)CSc1nc(C2CC2)nc2ccccc12)c1nc(-c2ccccc2)cs1 | 14.4% (inactive)
Cn1c(CSCC(=O)Nc2ccccc2)nnc1SCc1ccccc1 | 18.4% (inactive)
Cc1ccc(C(=O)NCCNC(=O)c2cnccn2)cc1 | 3.15% (inactive)
Nc1c(Cl)cc(-c2csc(N3CCCC3c3nc4cc(Cl)c(Cl)cc4n3CCOCCO)n2)cc1Cl (configuration not stated) | -18% (inactive)
c1n[nH]c(NCc2ccc3c(c2)OCO3)n1 | -23.7% (inactive)
O=C(Nc1nnc(SCc2c(Cl)cccc2Cl)s1)C1CCCO1 (configuration not stated) | 86.4% (inactive)
COCCN1C(=O)C(=O)/C(=C(/O)c2ccc(S(=O)(=O)N3CCOCC3)cc2)C1c1ccc(O)c(OC)c1 (configuration not stated) | 2.24% (inactive)
Cc1cccc(NC(=S)NC23CN4CN(CN(C4)C2)C3)c1 | -10.3% (inactive)
O=[N+]([O-])c1cc(Br)c(O)c(/C=N/Nc2nc3ccccc3s2)c1 | 30.3% (inactive)
Cc1cccc(-n2ncc(Cl)c(Cl)c2=O)c1 | -17.2% (inactive)
CCCCCC(=O)Nc1ccc(-c2cn3cccnc3n2)cc1 | 64.5% (inactive)
COc1ccc(CCNC(=O)CSCc2ccc(Br)cc2)cc1OC | -18.8% (inactive)
COC(=O)c1c(NC(=O)C2CC(C)=C(C)CC2C(=O)O)sc2c1CCCCC2 (configuration not stated) | -7.33% (inactive)
NC(=O)c1cc(S(=O)(=O)N2CCCC2)ccc1OCc1ccc(F)cc1 | -10.2% (inactive)
CN1CCN(C(=O)c2ccccc2NC(=O)COc2ccccc2Cl)CC1 | 30.2% (active)
CS(=O)(=O)N(CC(=O)Nc1ccc(F)cc1)C1CCCCC1 | 18.9% (inactive)
COc1ccccc1OC(C)C(=O)Nc1ccc(S(=O)(=O)Nc2nccs2)cc1 (configuration not stated) | -4.41% (inactive)
O=C(O)c1ccc(OCC2CCCO2)cc1 (configuration not stated) | -1.54% (inactive)
Cc1cccc(N2CCN(S(=O)(=O)c3ccc(-c4cc(C)no4)s3)CC2C)c1 (configuration not stated) | -9.9% (inactive)
CN1CCN(c2ccc(NC(=O)c3ccc4c(c3)[nH]c(=O)n4Cc3ccc(F)cc3)cc2)CC1 | -1.72% (inactive)
Cc1nnc(NC(=O)Nc2ccc(Cl)c(Cl)c2)s1 | -3.3% (inactive)
COc1cccc(N(C(=O)C2COc3ccccc3O2)C(C(=O)NC2CCCCC2)c2ccc(O)cc2)c1 (configuration not stated) | -2.98% (inactive)

Compound | inhibition
Cc1nonc1C1CCCN1C(=O)c1cc(COc2cccc(C(F)(F)F)c2)on1 (configuration not stated) | 23.7% (inactive)
CC(=NCc1ccco1)C1=C(O)c2ccccc2C1=O | 31.2% (inactive)
O=C(Nc1cccc(-c2cccc(Cl)c2)c1)C1CCN(C2CCC2)CC1 | 18.3% (inactive)
COc1cccc(/C=C/c2ccc3ccccc3n2)c1OC(C)=O | 42.7% (active)
CCN(CC)CCCSc1nc2ccccc2s1 | 47.9% (inactive)
O=C(c1ccco1)N1CCN(C(=O)c2cc(-c3ccccc3F)no2)CC1 | 66.3% (active)
COc1cc(/C=N/O)ccc1OCc1ccc([N+](=O)[O-])cc1 | 82.1% (active)
Cc1nn(C(C)C(=O)N2CCOCC2)c(=O)c2nn(-c3ccccc3)c(C)c12 (configuration not stated) | -9.86% (inactive)
CCCN1C2CCCC1CC(NC(=O)c1cccc(OC)c1)C2 (configuration not stated) | 12.9% (inactive)
CC(C)c1ccc(Nc2nnc(SCC(=O)c3nnc(-c4ccccc4)o3)s2)cc1 | 58.9% (active)
CCOC(=O)c1[nH]c2c(c1C)C(=O)CC(c1ccc(N(C)C)cc1)C2 (configuration not stated) | 2.86% (active)
CCC1CCCCN1C(=S)Nc1ccc(S(=O)(=O)Nc2ncccn2)cc1 (configuration not stated) | 8.74% (inactive)
O=C(CNC(=O)c1ccccc1)NCC(=O)OCC(=O)c1ccccc1 (Bz-Gly-Gly-OPac) | -5.66% (inactive)
O=C(/C=C/c1cccc([N+](=O)[O-])c1)N1CCN(Cc2ccccc2)CC1 | 12.7% (inactive)
COc1ccccc1OCCn1c(SCC(N)=O)nc2ccccc21 | -12.1% (inactive)
CC(C)C[C@@H](CO)N1CCN(Cc2ccc(O)cc2)CCC1=O | 7.05% (inactive)
CCSc1ncc(Cl)c(C(=O)Nc2cc(C)ccc2C)n1 | -1.29% (inactive)
O=C(Nc1ccc(NC(=O)c2cccs2)cn1)c1ccco1 | 27.3% (inactive)
Cc1cc(C)cc(NC(=O)CN2C(=O)c3ccccc3C2=O)c1 | -7.16% (inactive)
O=C(CN1CCN(c2ccccn2)CC1)NC1CCCCC1 | -9.42% (inactive)
CCOc1ccc2cc(C#N)c(SCC(=O)OC)nc2c1 | 135% (active)
CCCCn1c(SCC(=O)N2CCOCC2)nc2c1c(=O)n(C)c(=O)n2C | -5.05% (inactive)
